In the supplement of paper PMC9262897, “Low-cost anti-mycobacterial drug discovery using engineered E. coli” (Nature Communications, 2022):
Where a name gives a salt, the structure may show the parent alone. ± gives the standard deviation of the averaged measurements.

Assays:
Assay in all cases: growth (OD600 after 10 h); higher = more growth (less inhibition)
[1] = tested on: E. coli TESEC Alr+ wild-type control; conditions: compound 0.1 mM; raw OD600 reference: median of DMSO wells 0.241, cell-free background 0.041
Method: (§1)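 TESEC Mtb Alr E. coli, or the Alr+ wild-type control, in 384-well plates with Prestwick library compounds at 0.1 mM and 1% DMSO, across arabinose induction levels of 1E3 to 1E7 nM. Growth is read as OD600 after 10 h at 37 °C in triplicate biological replicates.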

E. coli TESEC Mtb Alr [2] = conditions: compound 0.1 mM
Method: as §1

E. coli TESEC Mtb Asd = conditions: compound 0.1 mM
Method: (§2)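 TESEC E. coli strains in which the native enzyme is deleted and replaced by arabinose-inducible Mtb Asd, DapB, CysH or TrpD, each grown in its selective medium. Strains were screened against the Prestwick library at 0.1 mM and 1% DMSO in 384-well format at low and high arabinose induction. Growth is read as OD600 after 10 h in triplicate.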

E. coli TESEC Mtb DapB = conditions: compound 0.1 mM
Method: as §2

[3] = tested on: E. coli TESEC Alr+ wild-type control; conditions: compound 0.1 mM; raw OD600 reference: median of DMSO wells 0.49, cell-free background 0.052
Method: (§3)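 TESEC Mtb Alr E. coli (ΔaraC ΔtolC ΔentC Δalr ΔdadX, arabinose-inducible Mtb Alr) or the Alr+ wild-type control strain, grown in defined M9-fructose medium without D-alanine in 96-well plates with Prestwick library compounds at 0.1 mM and 1% DMSO. Low Alr induction is 0.1 µM arabinose and high induction is 10 mM arabinose.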

E. coli TESEC Mtb Alr [4] = conditions: compound 0.1 mM; remark: listed apart in the source
Method: as §3

[5] = arabinose 1000 nM, raw OD600 reference: median of DMSO wells 0.294, cell-free background 0.041
[6] = arabinose 10000 nM, raw OD600 reference: median of DMSO wells 0.264, cell-free background 0.041
[7] = arabinose 100000 nM, raw OD600 reference: median of DMSO wells 0.201, cell-free background 0.041
[8] = arabinose 1000000 nM, raw OD600 reference: median of DMSO wells 0.193, cell-free background 0.041
[9] = arabinose 10000000 nM, raw OD600 reference: median of DMSO wells 0.146, cell-free background 0.041
[10] = arabinose induction (level): High, raw OD600 reference: median of DMSO wells 0.331, cell-free background 0.041
[11] = arabinose induction (level): Low, raw OD600 reference: median of DMSO wells 0.417, cell-free background 0.041
[12] = arabinose induction (level): High, raw OD600 reference: median of DMSO wells […], cell-free background 0.041
[13] = arabinose induction (level): Low, raw OD600 reference: median of DMSO wells 0.227, cell-free background 0.041
[14] = arabinose 100 nM, raw OD600 reference: median of DMSO wells 0.413, cell-free background 0.052
[15] = arabinose 10000000 nM, raw OD600 reference: median of DMSO wells […], cell-free background 0.052

SMILES | growth [1] | growth (E. coli TESEC Mtb Alr [2]; [5]) | growth (E. coli TESEC Mtb Alr [2]; [6]) | growth (E. coli TESEC Mtb Alr [2]; [7]) | growth (E. coli TESEC Mtb Alr [2]; [8]) | growth (E. coli TESEC Mtb Alr [2]; [9]) | growth (E. coli TESEC Mtb Asd; [10]) | growth (E. coli TESEC Mtb Asd; [11]) | growth (E. coli TESEC Mtb DapB; [12]) | growth (E. coli TESEC Mtb DapB; [13]) | growth [3] | growth (E. coli TESEC Mtb Alr [4]; [14]) | growth (E. coli TESEC Mtb Alr [4]; [15])
COc1ccc(-c2ccc(=N)n(CCCC(=O)O)n2)cc1 [Gabazine bromide] | 0.247 ± 0.012 | 0.279 ± 0.029 | 0.262 ± 0.007 | 0.225 ± 0.027 | 0.19 ± 0.0086 | 0.148 ± 0.0044 | 0.232 ± 0.02 | 0.342 ± 0.055 | 0.206 ± 0.0056 | 0.208 ± 0.021 | 0.599 ± 0.11 | 0.402 ± 0.0095 | 0.341 ± 0.0049
CN1C(C(=O)Nc2ccccn2)=C(O)c2sccc2S1(=O)=O [Tenoxicam] | 0.195 ± 0.0081 | 0.238 ± 0.0097 | 0.223 ± 0.0086 | 0.212 ± 0.0097 | 0.152 ± 0.0064 | 0.139 ± 0.0027 | 0.281 ± 0.11 | 0.223 ± 0.01 | 0.185 ± 0.0085 | 0.18 ± 0.0088 | 0.493 ± 0.051 | 0.375 ± 0.05 | 0.277 ± 0.01
Nc1ccc(/N=N/c2ccccc2)c(N)n1 [Phenazopyridine hydrochloride] | 0.152 ± 0.0064 | 0.172 ± 0.0075 | 0.251 ± 0.0051 | 0.144 ± 0.0084 | 0.184 ± 0.0075 | 0.16 ± 0.009 | 0.255 ± 0.039 | 0.22 ± 0.016 | 0.196 ± 0.01 | 0.189 ± 0.022 | 0.405 ± 0.014 | 0.414 ± 0.0063 | 0.301 ± 0.021
CC(=O)O[C@]1(C(C)=O)CC[C@H]2[C@@H]3C=C(C)C4=CC(=O)CC[C@]4(C)[C@H]3CC[C@@]21C [Megestrol acetate] | 0.206 ± 0.022 | 0.285 ± 0.024 | 0.266 ± 0.013 | 0.16 ± 0.003 | 0.164 ± 0.0052 | 0.163 ± 0.016 | 0.441 ± 0.041 | 0.46 ± 0.026 | 0.2058 ± 0.0013 | 0.248 ± 0.034 | 0.212 ± 0.22 | 0.291 ± 0.12 | 0.302 ± 0.041
O=C(O)/C=C/c1ccc(Cn2ccnc2)cc1 [Ozagrel hydrochloride] | 0.229 ± 0.006 | 0.268 ± 0.019 | 0.263 ± 0.0041 | 0.197 ± 0.025 | 0.179 ± 0.0082 | 0.143 ± 0.0023 | 0.248 ± 0.03 | 0.422 ± 0.035 | 0.176 ± 0.0061 | 0.207 ± 0.023 | 0.482 ± 0.076 | 0.397 ± 0.017 | 0.372 ± 0.014
CCOC(=O)[N-]c1c[n+](N2CCOCC2)no1 [Molsidomine] | 0.245 ± 0.0064 | 0.307 ± 0.0077 | 0.27 ± 0.0035 | 0.244 ± 0.048 | 0.182 ± 0.0019 | 0.166 ± 0.0027 | 0.305 ± 0.1 | 0.338 ± 0.084 | 0.207 ± 0.022 | 0.23 ± 0.02 | 0.562 ± 0.037 | 0.408 ± 0.014 | 0.313 ± 0.022
O=c1n(CCCN2CCN(c3cccc(Cl)c3)CC2)nc2ccccn12 [Trazodone hydrochloride] | 0.203 ± 0.0052 | 0.24 ± 0.011 | 0.235 ± 0.0052 | 0.159 ± 0.0089 | 0.105 ± 0.0032 | 0.13 ± 0.0034 | 0.242 ± 0.051 | 0.404 ± 0.099 | 0.189 ± 0.014 | 0.243 ± 0.057 | 0.471 ± 0.043 | 0.406 ± 0.0066 | 0.255 ± 0.028
CC(C)(C#N)c1cc(Cn2cncn2)cc(C(C)(C)C#N)c1 [Anastrozole] | 0.222 ± 0.0057 | 0.274 ± 0.0032 | 0.272 ± 0.0071 | 0.194 ± 0.009 | 0.183 ± 0.0054 | 0.13 ± 0.0054 | 0.339 ± 0.033 | 0.384 ± 0.038 | 0.194 ± 0.011 | 0.214 ± 0.028 | 0.483 ± 0.03 | 0.409 ± 0.0048 | 0.321 ± 0.016
CC(C)NCC(O)c1cc(O)cc(O)c1 (stereo not drawn) [Metaproterenol sulfate, orciprenaline sulfate] | 0.247 ± 0.0097 | 0.291 ± 0.0065 | 0.268 ± 0.01 | 0.2 ± 0.03 | 0.185 ± 0.011 | 0.144 ± 0.0048 | 0.283 ± 0.046 | 0.346 ± 0.019 | 0.177 ± 0.013 | 0.183 ± 0.015 | 0.635 ± 0.09 | 0.411 ± 0.011 | 0.352 ± 0.029
COC(=O)N/N=C/c1c[n+]([O-])c2ccccc2[n+]1[O-] [Carbadox] | 0.197 ± 0.014 | 0.23 ± 0.011 | 0.1488 ± 0.00015 | 0.116 ± 0.003 | 0.117 ± 0.0034 | 0.142 ± 0.0022 | 0.163 ± 0.015 | 0.192 ± 0.054 | 0.163 ± 0.017 | 0.168 ± 0.0094 | 0.143 ± 0.0067 | 0.157 ± 0.013 | 0.082 ± 0.0067
CC(=O)CCCCn1c(=O)c2c(ncn2C)n(C)c1=O [Pentoxifylline] | 0.2306 ± 0.0011 | 0.276 ± 0.0075 | 0.2728 ± 0.0025 | 0.203 ± 0.013 | 0.187 ± 0.0042 | 0.134 ± 0.0031 | 0.297 ± 0.079 | 0.387 ± 0.029 | 0.2 ± 0.024 | 0.207 ± 0.019 | 0.489 ± 0.096 | 0.431 ± 0.0088 | 0.363 ± 0.006
CC(C(=O)O)c1cccc(Oc2ccccc2)c1 (stereo not drawn) [Fenoprofen calcium salt dihydrate] | 0.22 ± 0.0072 | 0.267 ± 0.013 | 0.266 ± 0.0086 | 0.147 ± 0.0054 | 0.192 ± 0.0067 | 0.134 ± 0.0015 | 0.361 ± 0.075 | 0.322 ± 0.042 | 0.205 ± 0.01 | 0.192 ± 0.014 | 0.489 ± 0.089 | 0.397 ± 0.009 | 0.255 ± 0.0093
C=C(CC)C(=O)c1ccc(OCC(=O)O)c(Cl)c1Cl [Ethacrynic acid] | 0.0566 ± 0.0011 | 0.242 ± 0.01 | 0.244 ± 0.0042 | 0.2 ± 0.005 | 0.171 ± 0.0037 | 0.144 ± 0.0087 | 0.171 ± 0.057 | 0.19 ± 0.074 | 0.18 ± 0.0058 | 0.181 ± 0.022 | 0.374 ± 0.014 | 0.376 ± 0.0052 | 0.374 ± 0.017
Cc1c(C)c2c(c(C)c1O)CCC(C)(C(=O)O)O2 (stereo not drawn) [Trolox] | 0.247 ± 0.0084 | 0.295 ± 0.0077 | 0.255 ± 0.0029 | 0.209 ± 0.031 | 0.1784 ± 0.0016 | 0.143 ± 0.0045 | 0.272 ± 0.097 | 0.32 ± 0.15 | 0.242 ± 0.0084 | 0.222 ± 0.021 | 0.579 ± 0.053 | 0.405 ± 0.0096 | 0.316 ± 0.024
COc1ccccc1OCCNCC(O)COc1cccc2[nH]c3ccccc3c12 (stereo not drawn) [Carvedilol] | 0.0443 ± 0.0033 | 0.0415 ± 0.00062 | 0.046 ± 0.0023 | 0.0419 ± 0.00047 | 0.04137 ± 0.0004 | 0.0456 ± 0.0015 | 0.0533 ± 0.004 | 0.0496 ± 0.0017 | 0.0942 ± 0.026 | 0.06 ± 0.004 | 0.167 ± 0.11 | 0.4106 ± 0.0016 | 0.0825 ± 0.025
O=c1[nH]c(=O)n([C@H]2C[C@H](O)[C@@H](CO)O2)cc1C(F)(F)F [Trifluridine] | 0.194 ± 0.02 | 0.213 ± 0.049 | 0.0994 ± 0.0099 | 0.121 ± 0.0045 | 0.082 ± 0.0069 | 0.135 ± 0.0027 | 0.13 ± 0.0033 | 0.203 ± 0.0098 | 0.164 ± 0.006 | 0.174 ± 0.0024 | 0.476 ± 0.016 | 0.077 ± 0.0037 | 0.129 ± 0.023
